Source: PubChem BioAssay
Sampled rows, rich in hits. Any-hit rate of the full collection: about 2.9%.
MEKK2 WT-MEK5: raises or lowers MEK5 binding to wildtype human MEKK2 PB1 domain. bead flow cytometry, Alexa488-MEK5 binding to MEKK2 WT; actives lie on both sides. AID 1531. actives 1.1% (n = 290,000). binding response (% of control), % at 10 µM; in the data active means binding response below about 67% or above about 130%
MEKK2mut PB1 HTS: signal of MEK5 binding to mutant human MEKK2 PB1 domain | bead flow cytometry, Alexa488-MEK5 binding to MEKK2 mutant | percent response, % at 10 µM | actives 0.35% (n = 290,000) | AID 1530; in the data active means percent response above about 24%, passing the limit was not always enough
GRK2 aptamer HTS: blocks RNA aptamer binding to human GRK2 | P25098 | bead flow cytometry, FAM-aptamer displacement from GRK2 | inhibition of aptamer binding, % at 10 µM | actives 0.59% (n = 330,000);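 active means inhibition of aptamer binding above 40%, roughly 3 SD of noise, on plates passing a quality check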;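 further: median bead fluorescence of bound FAM aptamer so fluorescent compounds give negative values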
MEKK3 PB1 HTS: MEKK3-MEK5 PB1 interaction, increase or decrease | binding response (% of control), % at 10 µM | bead-based flow cytometry, Alexa488-MEK5 binding to MEKK3; actives lie on both sides; 0 = blocked by unlabeled MEK5, 100 = vehicle | AID 1529 | Q99759 | actives 1.4% (n = 290,000);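 active means binding response more than 3 SD above or below the average of its plate-row segment, actives on both sides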;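 further: Alexa488 bead fluorescence after subtracting the streptavidin-only scavenger bead signal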
Target sequence (Q99759 whole entry, looked up): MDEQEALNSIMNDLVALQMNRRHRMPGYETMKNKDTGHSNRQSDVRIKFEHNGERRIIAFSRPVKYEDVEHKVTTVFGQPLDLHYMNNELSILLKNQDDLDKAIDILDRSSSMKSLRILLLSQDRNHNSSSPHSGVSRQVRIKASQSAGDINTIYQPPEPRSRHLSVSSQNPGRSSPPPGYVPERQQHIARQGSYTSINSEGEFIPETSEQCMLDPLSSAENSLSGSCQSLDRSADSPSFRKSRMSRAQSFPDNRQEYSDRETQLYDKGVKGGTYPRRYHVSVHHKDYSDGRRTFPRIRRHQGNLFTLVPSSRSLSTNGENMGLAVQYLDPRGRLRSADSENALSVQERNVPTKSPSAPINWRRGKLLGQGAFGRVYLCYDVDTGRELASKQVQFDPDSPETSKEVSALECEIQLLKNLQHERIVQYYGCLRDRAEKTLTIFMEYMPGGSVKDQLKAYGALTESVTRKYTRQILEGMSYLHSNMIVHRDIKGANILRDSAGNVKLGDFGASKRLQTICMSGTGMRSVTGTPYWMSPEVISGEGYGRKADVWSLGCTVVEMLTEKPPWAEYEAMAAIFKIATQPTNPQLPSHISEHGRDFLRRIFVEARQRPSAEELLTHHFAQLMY
Beta2AR agonist: activates human beta-2 adrenergic receptor causing internalization | Am2.2-beta2AR cells, FAP receptor internalization, flow cytometry | response, % (no concentration beside the values) | actives 0.43% (n = 340,000) | AID 504454;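 active means response above a set limit, near 3 SD of response in nonfluorescent compounds, cut at about 42% in these data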
GRK2 inh confirm: confirmation of human GRK2 inhibitors displacing RNA aptamer; bead-bound GRK2, FAM-aptamer displacement, flow cytometry; actives 4% (n = 2,000); shares compounds with GRK2 aptamer HTS; aptamer displacement, % at 10 µM;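 active means aptamer displacement above 40%, near three times the noise of non-fluorescent compounds, on plates passing quality checks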;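 further: negative values mostly reflect intrinsic compound fluorescence rather than true enhancement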
Aptamer quench SP: quenches fluorescent RNA aptamer, GRK2 hit artifact. Carboxyfluorescein RNA aptamer on beads, flow cytometry quenching; active compounds read low. 2,000 tested, under 10 active. shares compounds with GRK2 aptamer HTS. fluorescence response (% of DMSO), % at 10 µM. AID 504580;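 active means compounds that quench the bead-bound fluorescent RNA probe, cutting fluorescence to under half of the solvent control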;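 further: counterscreen run without GRK2 so only probe quenching by compound is measured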
GRK2 confirm 2: confirmation of human GRK2 inhibitors binding RNA aptamer site | 360 tested, under 10 active | inhibition of aptamer binding, % at 10 µM | bead-bound GRK2, FAM-aptamer displacement, flow cytometry | shares compounds with GRK2 aptamer HTS;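 active means inhibition of aptamer binding above 40%, about triple the noise seen with nonglowing compounds, on plates passing quality control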;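 further: negative values mostly come from compounds that fluoresce themselves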
FAM quench SP: counter-screen for GRK2 binding hits: quenchers of fluorescent RNA aptamer; shares compounds with GRK2 aptamer HTS; carboxyfluorescein RNA aptamer beads, flow cytometry quenching; active compounds read low; fluorescence response vs DMSO, % at 10 µM; 360 tested, under 10 active; AID 588494;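 active means response vs DMSO under 50%, meaning signal dropped by over half, treated as fluorescence quencher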;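 further: labelled aptamer on streptavidin beads without GRK2 as a quench counter-screen; 100% = bead fluorescence of DMSO wells and lower means quenching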
An asterisk follows results filed as active; . = not tested or not shown.

SMILES	MEKK2 WT-MEK5	MEKK2mut PB1 HTS	GRK2 aptamer HTS	MEKK3 PB1 HTS	Beta2AR agonist	GRK2 inh confirm	Aptamer quench SP	others
C=CCn1c(C)cc(-c2csc(N)n2)c1C	100	9	0	99	3	.	.
Cc1ccc(S(=O)(=O)N2CCC(C(=O)NC3CC(C)(C)NC(C)(C)C3)CC2)cc1C	105	8	0	99	6	.	.
O=C(COC(=O)c1cc[n+]([O-])cc1)NC(=O)c1ccc(OC(F)F)cc1	.	.	0	.	-1	.	.
C[C@H]1CN=C(N(C)C)N1CCCC1CCCC1	.	.	42*	.	1	-5	100
O=C(O)c1ccc(-n2cccc2/C=N\NC(=O)c2cc3cc(Br)ccc3o2)cc1	95	-6	58*	99	2	35	97
COc1cc(CNCc2cccs2)ccc1OCC(N)=O	96	2	4	99	7	.	.
CN(Cc1cn[nH]c1-c1cc2ccccc2o1)CC1CCOCC1	100	-3	0	99	-8	.	.
CN1CCN(c2ccc(-c3cccc(NC(=O)COc4ccc(Cl)cc4)c3)nn2)CC1	.	.	0	.	5	-13	100
O=C(CNS(=O)(=O)c1ccc(Cl)c(C(F)(F)F)c1)NC1CCCCCC1	.	.	43*	.	2	.	.	GRK2 confirm 2=13;FAM quench SP=100
Cc1ccc(C(=O)N/N=C/c2cc(Br)ccc2O)cn1	112	4	73*	110	-10	-1	93
C=CCn1c[n+](CC(=O)c2ccc(Br)s2)c2ccccc21	106	-10	57*	103	-2	-4	103
O=C(c1ccco1)N1CCN(Cc2nc3cc(Cl)ccc3c(=O)[nH]2)CC1	83	-10	4	104	-14	.	.	GRK2 confirm 2=-9;FAM quench SP=102
CC(=O)c1ccc2c(c1)C1C=CCC1C(C(=O)O)N2 (configuration not stated)	81	-14	.	93	6	.	.
COc1ccc(CNC(=O)c2ccccc2[N+](=O)[O-])cc1	102	4	4	101	4	.	.
O=C(CCSCCC(=O)N1CCCC1)N1CCCC1	92	-6	45*	95	1	-4	96
[O-]/C(=C(\C(=S)Nc1ccc(Cl)cc1)[n+]1ccccc1)c1ccc(OC(F)F)cc1	95	-2	53*	103	-1	1	105
CC(CNC(=O)c1ccc2c(c1)OCO2)c1ccc([N+](=O)[O-])cc1 (configuration not stated)	80	-23	67*	78	-3	-2	100
C=CC1=CCN(S(=O)C(C)(C)C)[C@H]1CCO (some centres not stated)	.	.	.	.	-9	.	.
CCCCNC(=O)C1CCN(S(=O)(=O)N2CCCCCC2)CC1	102	0	0	100	-4	.	.
COc1ccccc1/C=C/C(=O)OCC(=O)N1CCc2ccccc21	.	.	95*	.	-5	-4	102
COc1ccc(-c2coc3cc(O[C@@H]4O[C@H](CO)[C@@H](O)[C@H](O)[C@H]4O)ccc3c2=O)cc1	.	.	0	.	0	.	.
O=C(Cn1cc([N+](=O)[O-])cn1)N1CCCc2ccccc21	93	-6	0	97	-5	.	.
Cc1cccn2c(=O)c3cc(C(=O)NC4CCCCC4)c(=N)n(Cc4ccccc4)c3nc12	79	-2	14	97	32	.	.
Oc1ccccc1-c1nnc(COc2ccc(Cl)cc2Cl)o1	93	0	1	96	4	.	.
CCOc1ccc(NS(=O)(=O)c2c(C(=O)N3CCCCCC3)c(C)n(C)c2C)cc1	96	0	0	97	-9	.	.
SMILES	MEKK2 WT-MEK5	MEKK2mut PB1 HTS	GRK2 aptamer HTS	MEKK3 PB1 HTS	Beta2AR agonist	GRK2 inh confirm	Aptamer quench SP	others
NC(=O)c1nsc(C(=O)N(c2ccc3c(c2)OCCO3)C(C(=O)NCC2CCCO2)c2ccc(F)cc2)c1N (configuration not stated)	103	7	5	101	-3	.	.
O=C(NNc1ccc(C2CCCCC2)cc1)C(O)(c1ccccc1)c1cccs1 (configuration not stated)	94	0	0	105	-4	.	.
CCN(C(=O)COC(=O)CCCOc1ccc(Cl)cc1C)c1c(N)n(Cc2ccccc2)c(=O)[nH]c1=O	.	.	.	.	24	.	.
Nc1nc2c(ccc3ccccc32)s1	.	.	0	.	-2	.	.	GRK2 confirm 2=-20;FAM quench SP=101
COc1cccc(Oc2ccc(C(F)(F)F)cc2NC(=O)c2cccc(F)c2)c1	110	5	0	111	6	.	.
Cc1c(NC(=O)C(C)N2C(=O)C3CCCCC3C2=O)c(=O)n(-c2ccccc2)n1C (configuration not stated)	102	1	0	100	0	.	.
Nc1cc(N2CCCC2)c(Cl)cc1[N+](=O)[O-]	99	-1	2	100	-10	.	.
CCOc1cc(C(=O)OCC(=O)Nc2cccc(S(=O)(=O)NC3=NCCCCC3)c2)cc(OCC)c1OCC	.	.	0	.	3	.	.
Cc1ccc(CNC(=O)CC(C)S(=O)(=O)c2ccc3c(c2)NC(=O)C(C)S3)cc1 (configuration not stated)	101	3	3	102	16	.	.	GRK2 confirm 2=1;FAM quench SP=100
O=C(CCCN1C(=O)/C(=C/c2cccs2)SC1=S)Nc1cccc(C(=O)O)c1	109	0	95*	125	-3	1	101
O=C(CNC(=O)OCc1ccccc1)NC1CCCCCC1	103	0	2	86	8	.	.
Cc1cccc(OCc2nn[nH]n2)c1C	108	9	0	103	6	.	.
CN(C(=O)c1ccc(NC(=O)Cc2ccc(NC(=O)C3CCN(C(=O)C4CCC4)CC3)cc2)cc1)C1CC1	.	.	69*	.	-5	2	97
CCN(C(=O)COC(=O)CNC(=O)c1ccc(C)cc1)c1c(N)n(Cc2ccccc2)c(=O)[nH]c1=O	.	.	6	.	-6	.	.
CC(C)(C)OC(=O)N1CCC(NC(=O)c2ncn(Cc3ccccc3)c2C(=O)NC2CCN(C(=O)OC(C)(C)C)CC2)CC1	.	.	4	.	21	.	.
CC1(C(=O)NNC(=O)c2cccc([N+](=O)[O-])c2)CC1(Br)Br (configuration not stated)	108	2	40	110	-27	-4	101
COc1cc(S(=O)(=O)n2cnc3ccccc32)ccc1Br	104	1	62*	101	-12	0	99
CC(=O)Nc1ccc(NC(=O)c2c(C)nc3ccccn23)cc1	95	-1	0	102	-2	.	.
